Screening data as filed in PubChem.
D1 agonist: Allosteric Agonists of the Human D1 Dopamine Receptor: qHTS; D(1A) dopamine receptor (Homo sapiens), P21728; HEK293 T-REx D1 cells, calcium flux, agonist mode; activation, % at 2 µM; actives 1% (n = 360,000); AID 504660, 2011; further: 0% is about no effect
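Inducible HEK293 T-REx D1 cells, force-coupled to calcium signalling, were plated at 4000 cells/well with tetracycline and held overnight at 30 C. After no-wash calcium dye loading, compound-evoked calcium rise over 180 s flagged agonists.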
D1 antagonist: Antagonist of Human D 1 Dopamine Receptor: qHTS. D(1A) dopamine receptor (Homo sapiens), P21728. HEK293 TREx D1 cells, calcium flux, dopamine EC80; hits give low values. activity change, negative = inhibition, % at 10 µM. actives 3.2% (n = 360,000); in the data active means activity change below about -30%; further: on the % scale 0 is the no-effect control and ±100 the full control effect
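Compound effects on dopamine-evoked calcium signalling were measured in tetracycline-induced HEK293 Trex D1 cells. Dopamine at EC80 followed a 180 s compound pre-read, and fluorescence was tracked kinetically for 180 s more.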
TRHR agonist: qHTS for Small Molecule Agonists and Allosteric Enhancers of Human TRH Receptor: Primary Screen for Agonists; Thyrotropin-releasing hormone receptor (Homo sapiens), P34981; TRHR cells, calcium flux fluo-8, FDSS agonist mode; activation, % at 2 µM; actives 0.18% (n = 360,000); further: 0% is about no effect
Target sequence (P34981 whole entry, looked up): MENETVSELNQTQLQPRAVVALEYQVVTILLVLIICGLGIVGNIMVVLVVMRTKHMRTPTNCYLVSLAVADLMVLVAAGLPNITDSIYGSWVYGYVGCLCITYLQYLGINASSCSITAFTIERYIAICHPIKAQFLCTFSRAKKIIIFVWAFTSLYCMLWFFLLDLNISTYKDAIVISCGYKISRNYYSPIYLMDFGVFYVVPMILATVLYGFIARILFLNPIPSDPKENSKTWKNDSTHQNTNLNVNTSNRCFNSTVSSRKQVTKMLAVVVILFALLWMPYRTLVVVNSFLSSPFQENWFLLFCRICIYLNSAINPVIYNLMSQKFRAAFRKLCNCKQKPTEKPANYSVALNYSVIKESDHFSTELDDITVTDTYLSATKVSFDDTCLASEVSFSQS
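Steps: seed TRHR cells overnight; add fluo-8 no-wash Ca dye, RT 30 min–1.5 h; record 10 s baseline; pin-transfer compounds; monitor fluorescence 1 cycle/s for the agonist window. Calcium increases flag candidate agonists.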
D1 PAM: Potentiators of Human D1 Dopamine Receptor: qHTS; D(1A) dopamine receptor (Homo sapiens), P21728; HEK293 TREx D1 cells, calcium flux, dopamine EC20 potentiation; potentiation, % at 10 µM; actives 0.036% (n = 360,000); AID 504651, 2011; in the data active means potentiation above about 30%; further: 0% is about no effect
TRHR enhancer: qHTS for Small Molecule Agonists and Allosteric Enhancers of Human TRH Receptor: Primary Screen for Enhancers; enhancement, % at 2 µM; actives 0.66% (n = 360,000); TRHR cells, fluo-8 calcium fluorescence, EC20 TRH enhancement; Thyrotropin-releasing hormone receptor (Homo sapiens), P34981; in the data active means enhancement above about 30%; further: 0% is about no effect
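TRHR-expressing cells loaded with fluo-8 calcium dye were read kinetically (ex 480/em 530) during compound addition, then stimulated with an EC20 of TRH (10 nM final). Enhancement of the Gq-mediated intracellular calcium response was scored.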
* = called active by the depositor; . = not tested or not shown; ! = not active in a repeat. Rows were chosen to be rich in hits. Some 4.6% of all compounds tested hit in one or more screens of this group. Unless noted, no stated cut-off is given here; in the data, active means activation above about 30%; inactive means the rest.

SMILES	D1 agonist	D1 antagonist	TRHR agonist	D1 PAM	TRHR enhancer
COc1ccc(Cl)cc1C(=O)NCc1ccc2c(c1)OCO2	6	11	0	4	-8
COc1ccc(NC(=O)CNC(=O)c2ccco2)cc1	5	-1	1	-4	-3
CCOC(=O)C1=C(O)/C(=C\c2cc(C)n(-c3ccccc3F)c2C)N=C1C	4	0	1	-4	-8
COc1cc(OC)cc(C(=O)NC(C)c2ccc(Br)cc2)c1 (stereo not given)	41*	4	0	-1	-9
CCOc1ccc(CCNC(=O)Cn2nc(-c3ccc(C)cc3)ccc2=O)cc1OCC	-2	7	-1	1	2
Cc1ccc(Cl)cc1N1CCN(c2ncnc3onc(-c4ccc(F)cc4)c23)CC1	1	-36*	3	-6	-5
COc1cc(/C=N/NC(=O)c2sc3ccccc3c2Cl)ccc1OC(=O)c1ccc([N+](=O)[O-])cc1	1	-38*	1	-5	-2
O=C(N1CCc2ccc(S(=O)(=O)N3CCN(S(=O)(=O)c4ccc5c(c4)OCCO5)CC3)cc2C1)C(F)(F)F	2	-19	1	-5	5
Cc1ccc(C)c(CN2C(=O)CSc3ccc(C(=O)NCc4ccc(F)cc4)cc32)c1	0	18	0	0	-1
CCOc1ccc(OCC)c(NS(=O)(=O)c2c(C(=O)N3CCCCCC3)c(C)n(C)c2C)c1	-1	0	0	-4	3
COc1ccc(-c2cn(-c3ccccc3)c3[n+]2CCS3)cc1	2	-53*!	0	-7	2
O=C(NCc1ccco1)c1c(F)c(F)c(F)c(C(=O)NCc2ccco2)c1F	1	-33*	0	-2	-6
C=CCNc1ncnc2c1[nH]c1ccc(C)cc12	12	-32*	0	-8	-5
CCN(CC)CCCNC(=O)c1ccc(S(=O)(=O)Nc2ccc(C)c(C)c2)cc1	1	-1	0	2	0
Cc1ccc2[nH]c3c(NCCN4CCOCC4)ncnc3c2c1	2	-2	0	-2	1
CCOC(=O)c1c(C)[nH]c(C(=O)N(C)Cc2cccc(OC)c2OC)c1C	38*	2	-1	-7	4
Cc1[nH]c2ccccc2c1SCCNC(=O)c1ccc(F)cc1	0	-34*	0	-1	-5
COc1ccc(Oc2ccc(C(F)(F)F)cc2NC(=O)c2ccc(C)cc2)cc1	31*	-8	-2	5	8
CCC(=O)Nc1ccc(S(=O)(=O)N2CCc3ccccc32)cc1	8	-41*	0	-8	7
COc1ccc(CNCCc2ccc(Cl)cc2)cc1OCc1ccccc1	58*	-19	0	-3	21
CCc1cnc2c(c1SCC(=O)NCc1ccc(F)cc1)c(=O)n(C)c(=O)n2C	-3	.	0	0	0
Oc1ccc(C[C@H]2CNCCN2CCCCC2CCCCC2)cc1	33*	10	1	-2	6
O=C(C1COc2ccccc2O1)N(Cc1cccnc1)c1nc2ccc(Cl)cc2s1 (stereo not given)	4	.	0	-2	0
CN(C)CCNC(=O)Cn1c(=O)c2cccn2c2ccc(F)cc21	37*!	5	1	-5	0
N#Cc1ccccc1S(=O)(=O)N1CCN(C(=O)Cc2coc3cc(O)ccc23)CC1	1	-43*	0	-7	-1
SMILES	D1 agonist	D1 antagonist	TRHR agonist	D1 PAM	TRHR enhancer
Cc1ccc(NC(=O)Cc2ccc(-n3c(C)nc4cccnc43)cc2)c(Cl)c1	8	-16	-1	2	-1
Cc1ccc(Cl)cc1N1CCN(C(=O)c2ccc(NC3=NC4CS(=O)(=O)CC4S3)cc2)CC1 (stereo not given)	4	-44*	1	-5	-3
COc1cccc(OCCNC(=O)Nc2cc(F)c(F)cc2Cl)c1	9	-40*	-1	20	-5
CC(=O)c1ccc(OCC(O)CN(C)Cc2cccs2)cc1 (stereo not given)	37*	-43*	-1	1	3
Oc1ccc(Cl)cc1C1C=C(c2ccc3c(c2)OCO3)NC(c2cc(Br)ccc2F)N1 (stereo not given)	31*	-9	2	-2	-2
Cn1cccc1/C=N/n1c(-c2ccc(Cl)cc2)n[nH]c1=S	13	-6	0	4	3
COc1ccc(-c2csc(NC(=O)c3cccc(S(=O)(=O)N4CCN(C)CC4)c3)n2)cc1	19	-48*	0	-9	4
O=C(CC1CCCCC1)Nc1nc2ccccc2s1	6	-9	1	3	36*
CC(C)C(=O)Nc1cccc(-c2csc(-c3ccccc3)n2)c1	1	22	-2	-16	4
C/C(=N\NC(=O)c1ccco1)c1ccc(NC(=O)c2ccccc2)cc1	4	-33*	0	-7	1
O=C(NCc1ccco1)c1c[nH]c2ccc(S(=O)(=O)Nc3ccc(F)cc3F)cc2c1=O	0	19	-1	-1	20
Cc1cccc(NC(=O)c2cccc(NC(=O)Cc3cccs3)c2)c1	5	-48*	1	-7	-2
Cc1onc(-c2ccccc2)c1C(=O)Nc1nnc(C(C)C)s1	4	10	0	1	1
O=C(Nc1ccc(-c2nc3cc(Cl)ccc3o2)cc1)c1cc(Br)ccc1Cl	5	-9	-1	-1	3
CCOC(=O)Cn1c(=N)n(CCOc2ccc3ccccc3c2)c2ccccc21	32*	5	1	-10	2
CCC(=O)N1CCc2cc(S(=O)(=O)NCCC(=O)N3CCN(c4cccc(C)c4)C(C)C3)ccc21 (stereo not given)	11	-40*	0	-7	2
Cc1ccc(NC(=S)NCc2ccccc2)cc1S(=O)(=O)N1CCCCC1	33*	-35*	-1	-6	-4
CN(C)c1ccc(/C=C(/C(=O)c2ccc(Cl)cc2Cl)n2cncn2)cc1	200*	-50*	75*	0	4
Cc1cccc(N2CCN(C(=O)C3CCC(CNS(=O)(=O)c4cccs4)CC3)CC2)c1C (stereo not given)	-3	-4	0	-1	5
CC1CCCN(c2ncnc3c2nnn3C)C1 (stereo not given)	-3	.	0	4	2
